Reference: PubChem BioAssay AID1918 (Vanderbilt High Throughput Screening Facility, 2009)
About 2,500 (1.9%) of roughly 130,000 compounds were called active. What follows is part of a selection rich in actives, with near analogues and random picks from the rest. Unmarked numbers belong to inactive results.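 The calls were made as follows: active = signal ratio slope over the read window, or its plate-corrected B-score, at least 3 SD from the plate mean, either direction; inactive = the rest.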

Each compound was assayed against ATP-sensitive inward rectifier potassium channel 1 (Homo sapiens) (UniProt P48048) (assay: Kir1.1 channel activity modulation, library screen – cell-based, thallium flux, MLSMR library, primary screen (AID 1918;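 also: B-score of the F/F0 ratio slope over 7 to 12 s after thallium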)). Settings: Tet-inducible ROMK, thallium flux fluorescence; at 10 µM; actives lie on both sides.
ATP-sensitive inward rectifier potassium channel 1 (Homo sapiens), sequence (P48048 whole entry, looked up): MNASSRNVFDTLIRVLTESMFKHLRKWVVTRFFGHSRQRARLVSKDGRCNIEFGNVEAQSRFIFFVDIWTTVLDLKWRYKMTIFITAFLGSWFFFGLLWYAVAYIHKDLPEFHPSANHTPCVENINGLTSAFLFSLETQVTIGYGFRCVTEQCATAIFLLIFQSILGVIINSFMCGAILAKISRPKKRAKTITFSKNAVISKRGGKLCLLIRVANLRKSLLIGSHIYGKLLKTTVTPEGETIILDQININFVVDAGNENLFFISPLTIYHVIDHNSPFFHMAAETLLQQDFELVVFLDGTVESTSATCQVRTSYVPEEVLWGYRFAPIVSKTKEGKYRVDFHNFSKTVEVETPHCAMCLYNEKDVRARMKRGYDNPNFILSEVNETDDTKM
Cc1nc(-c2ccccc2)sc1C(=O)/C=C/N(C)C gave a B-score of 0.143. In the case of Cn1c(CC(=O)Nc2ccccc2)nnc1SCC(=O)c1ccccc1, the B-score is reported as 0.607. CCC(C)NC(=O)Cn1nc(C(F)(F)F)c2c1CCC2 (centres undefined) showed a B-score of -0.0332. Compound O=C(CN1CCCCC1)Nc1ccccc1Cl has a B-score of 1.02. With Cn1c(CNc2nc(-c3ccccc3)cs2)nnc1SCC(=O)c1ccccc1 the B-score was -4.43 (active). For CCN1CCC2(CCN(Cc3cn[nH]c3-c3ccc(OC)c(F)c3)C2)C1 (centres undefined), the B-score was 0.101. Cc1cccc2cc(CN(Cc3ccc4c(c3)OCO4)Cc3nnnn3C3CCCC3)c(=O)[nH]c12 gave a B-score of 0.0136. For Cc1nc2sc3c(c2c(=O)n1NC(=O)CCl)CCCC3, the B-score was -0.421. O=c1c(-c2ccc3c(c2)OCCO3)c(C(F)(F)F)oc2cc(O)cc(O)c12 was tested, and the B-score was -5.2 (active). For Cc1cccc(Oc2c([N+](=O)[O-])c(=O)n(C)c3ccccc23)c1, the B-score was -2.67 (active). Compound O=C(/C=C/c1c(F)cccc1Cl)Nc1nn[nH]n1 has a B-score of -0.796. COC(=O)CNC(=O)c1ccccc1F showed a B-score of 0.963. Compound COc1ccc(S(=O)(=O)N2CCCCCC2)cc1C(=O)OCC(=O)Nc1cc(C)on1 has a B-score of 0.559. With CC(C)(C)n1nnnc1C(c1ccc2ncccc2c1)N1CCSCC1 (centres undefined) the B-score was -0.18. Cc1nc2ccccc2cc1C(=O)N/N=C/c1ccc([N+](=O)[O-])cc1 was tested, and the B-score was -0.145. O=C(Nc1ccncc1)c1ccccc1[N+](=O)[O-] gave a B-score of -0.131. Cc1ccccc1-n1nc(SCC(=O)O)sc1=S gave a B-score of -0.00827. O=C(C1CCCN1S(=O)(=O)c1ccc(Br)cc1)N1CCOCC1 (centres undefined) was tested, and the B-score was -0.207. In the case of Oc1ccc2ccccc2c1N=Nc1nccs1, the B-score is reported as 2.22 (active). For O=C1C(=O)N(c2ccccc2)c2ccccc21, the B-score was 3.08 (active). CCC(=O)Nc1ccc(Nc2nc(Cl)nc(Nc3ccc(NC(=O)CC)cc3)n2)cc1 gave a B-score of 0.00778. COc1ccc(Cl)cc1C(=O)NNC(=S)NC(=O)/C=C/c1ccco1 showed a B-score of 1.26. Cc1ccc(-c2csc(NNC(=O)c3ccccc3)n2)cc1 gave a B-score of -0.0341. CCCCCCCNc1nc(Cl)nc(NCCO)n1 showed a B-score of -0.271. CCOc1cc(NC(=S)NCCCN(C)C)c(OCC)cc1NC(=O)C1CC1 was tested, and the B-score was 0.491. CC(C)(C)NC(=O)NC(=O)COC(=O)Cc1c(F)cccc1Cl showed a B-score of -0.0671. With S=c1[nH]nc(-c2ccccc2)n1/N=C/c1c[nH]c2ccccc12 the B-score was 1.36. With Cc1nc(COc2cccc(Cl)c2)sc1C(=O)/C=C/N(C)C the B-score was -0.0177. In the case of Cc1ccc(N(CC(O)CN2CCCC2)S(=O)(=O)c2ccccc2)cc1 (centres undefined), the B-score is reported as -0.891. For COC(=O)COc1cccc2c(=O)n(CC(=O)NCc3ccccc3)ccc12, the B-score was 2.99 (active). CC(=O)N1CCN(c2cccc(C)c2C)CC1 was tested, and the B-score was -0.0972. For O=C(COC(=O)c1cnccn1)Nc1cccc2ccccc12, the B-score was 0.345. Work on O=c1c2c(nc3nc[nH]n13)CCC2 yielded a B-score of 0.251. For CCn1c(=N)c(C(=O)NCCCOC)cc2c(=O)n3cccc(C)c3nc21, the B-score was -1.26. CC1=NN(Cc2ccccc2)C(=O)/C1=C/c1ccc(N(C)C)cc1 showed a B-score of -0.804. Cc1nccc(-c2ccc(-n3c(C)ccc3C)cc2)n1 gave a B-score of -1.01. Cc1cccc(-n2c(SCC(=O)Nc3cccc(S(=O)(=O)NC4=NCCCCC4)c3)nc3ccccc3c2=O)c1C was tested, and the B-score was -5.4 (active). CC(Oc1ccc2ccccc2c1)C(=O)NNC(=S)NC(=O)c1ccco1 (centres undefined) was tested, and the B-score was 2.32. Compound CCOC(=O)C1=C(CN2CCCCCC2)NC(=O)NC1c1cccc([N+](=O)[O-])c1 (centres undefined) has a B-score of -1.02. Work on O=C(Nc1ccccc1Cl)c1ccc2nsnc2c1 yielded a B-score of -0.621. Compound COc1ccc(NC(=O)C(C)SCc2ccccc2)cc1 (centres undefined) has a B-score of 0.339. C/C(=N/NC(=O)CSc1ccccn1)c1ccc([N+](=O)[O-])cc1 showed a B-score of -0.494. Compound COc1ccc(-c2ccc(CNCCCN3CCOCC3)o2)cc1Cl has a B-score of -0.161. For CC(C)CCN1CCN(C/C=C/c2ccco2)CC1CCO (centres undefined), the B-score was 0.0943. Cc1ccc(N2C(=O)C3CC3C2=O)cc1 (centres undefined) was tested, and the B-score was 1.41 (active). In the case of COC(=O)C(C)C1Sc2ccccc2NC1=O (centres undefined), the B-score is reported as -0.193. In the case of CN(C)c1nc(-c2cccnc2)nc(-c2ccc(Cl)cc2)c1C#N, the B-score is reported as -1.03. For Cc1nc(NCCN)c(C#N)c2c1COC(C)(C)C2, the B-score was 0.0226. CCCN(CC(=O)Nc1ccc(C(N)=O)cc1)CC(=O)Nc1ccccc1C gave a B-score of 2.09. CN1CCN(CC(=O)Nc2cccc([N+](=O)[O-])c2)CC1 showed a B-score of 0.51. In the case of COC(=O)c1c(C)oc(C)c1S(=O)(=O)NCc1ccc(Cl)cc1, the B-score is reported as -0.884. Compound CCC(CC)c1nnc(NC(=O)c2nn(C)c(=O)c3ccccc23)s1 has a B-score of -0.146. Cc1noc(COc2ccccc2OCC(O)CNC(C)(C)C)n1 (centres undefined) was tested, and the B-score was -0.0138. CC(C)OC(=O)CN1C(=O)C(=O)c2ccccc21 gave a B-score of -0.327. For COc1ccc(-c2nc3cnccn3c2NC(C)(C)CC(C)(C)C)cc1O, the B-score was -0.227. For CCOc1ccccc1C1C(C(=O)OC)=CN(C)C=C1C(=O)OC, the B-score was -3.43 (active). For COc1ccc(Br)cc1C(=O)Nc1cccc(C)c1C, the B-score was -2.34 (active). N=c1n(CCc2ccccc2)c2ccccc2n1Cc1ccccc1F was tested, and the B-score was -3.48 (active). Cn1nc(C(F)(F)F)c2cc(C(=O)N3CCOCC3)sc21 gave a B-score of 1.3.
